# High-throughput results deposited in PubChem BioAssay by National Center for Advancing Translational Sciences (NCATS).
# HP1b binding inh: inhibitors of HP1-beta chromodomain binding to methylated histone tails | AID 540317 | AlphaScreen HP1-beta / biotin-H3K9me3 peptide binding | Potency, µM (titrated, usually from 114 µM), for inactives: at the top dose activity change, negative = inhibition, hits mostly inhibitors | 390,000 compounds, 0.56% hits; further: nearly all actives have a fitted effect of over 70% in size
# Target sequence (P83916 whole entry, looked up): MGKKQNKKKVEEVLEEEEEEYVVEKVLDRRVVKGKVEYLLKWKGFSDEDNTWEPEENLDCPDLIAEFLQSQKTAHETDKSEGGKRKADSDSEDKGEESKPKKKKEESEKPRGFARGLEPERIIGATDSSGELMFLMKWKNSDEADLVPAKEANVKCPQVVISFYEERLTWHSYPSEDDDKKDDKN
#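 HP1-beta protein (50 nM final) preincubated 30 min at room temperature with biotinylated H3(1-18)K9me3 peptide (50 nM) in PBS pH 7.4, 0.01% Tween-20, then compound added for 30 min. AlphaScreen streptavidin donor/nickel chelate acceptor beads (10 ug/mL final), 30 min dark, luminescence read.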
# Sfp inh: inhibitors of Bacillus subtilis Sfp phosphopantetheinyl transferase; Potency, µM, inactives show largest response in the series, negative = inhibition, actives largely listed as inhibitors; 310,000 compounds, 3.5% hits; Q9F4F7; Biochemical Sfp PPTase activity, qHTS;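 further: the enzyme is Sfp with the accession as filed and its product quenches rhodamine fluorescence; 0% = enzyme reaction without inhibitor and -100% = no enzyme wells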
#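 Sfp 15 nM + cpd, 15 min RT; start w/ rhodamine-CoA 5 uM, BHQ-2-YbbR 12.5 uM (final); 50 mM Hepes pH 7.6, 10 mM MgCl2, 0.01% NP-40, 0.01% BSA; read 525/598 nm at 0 and 30 min.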
# G9a inh: inhibitors of human histone lysine methyltransferase G9a | G9a H3K9 monomethylation, AlphaScreen, 2 h | Potency, µM (top dose mostly 102 µM), without a hit: at the top dose activity, negative = inhibition, usual class: inhibitors | 350,000 compounds, 8.8% hits; further: on the % scale 0 is the no-effect control and ±100 the full control effect; nearly all actives have a fitted effect of over 75% in size
# Target sequence (Q96KQ7 913-1193 limits assumed): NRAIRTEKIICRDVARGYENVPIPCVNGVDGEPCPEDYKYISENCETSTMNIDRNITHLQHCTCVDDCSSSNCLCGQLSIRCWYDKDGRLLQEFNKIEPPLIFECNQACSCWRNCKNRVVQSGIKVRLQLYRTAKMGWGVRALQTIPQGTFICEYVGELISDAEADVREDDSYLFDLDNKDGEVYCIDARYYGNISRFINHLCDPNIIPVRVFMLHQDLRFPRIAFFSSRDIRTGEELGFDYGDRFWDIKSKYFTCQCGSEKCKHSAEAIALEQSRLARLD
#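 AlphaScreen read-out: biotin-H3K9 peptide (500 nM) methylation by 20 nM enzyme with 20 uM SAM, 2 h at room temperature after 15 min compound preincubation; anti-monomethyl H3K9 antibody plus donor/acceptor beads, 10 min dark.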
# L3MBTL1 inh: inhibitors of human L3MBTL1. 230,000 compounds, 0.66% hits. Q9Y468. Potency, µM (highest dose often 57.1 µM), for inactives: at the top dose activity, negative = inhibition, most hits filed as inhibitors. AlphaScreen L3MBTL1–H3K9me1 peptide binding; further: on the % scale 0 is the no-effect control and ±100 the full control effect; nearly all actives have a fitted effect of over 60% in size
#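 Displacement of a biotinylated histone H3(1-15) peptide monomethylated at Lys9 (75 nM) from L3MBTL1 (50 nM) was measured by AlphaScreen after a 30 min room-temperature compound incubation; cefsulodin titration served as intraplate control.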
# BAZ2B block: blocks human BAZ2B. Potency, µM (doses to about 114 µM), without a hit: top-dose activity change, negative = inhibition, most hits filed as inhibitors. Q9UIF8. 360,000 compounds, 4.4% hits. AlphaScreen BAZ2B-H3K14Ac peptide displacement. AID 504333; further: on the % scale 0 is the no-effect control and ±100 the full control effect; nearly all actives have a fitted effect of over 60% in size
#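 Multi-concentration screen (max 110 uM) measuring displacement of acetylated histone H3 peptide from BAZ2B by AlphaScreen, using 50 nM protein, 50 nM peptide and 10 ug/mL streptavidin donor plus Ni-chelate acceptor beads.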
# JMJD2A Tudor: blocks the human JMJD2A Tudor domain. Potency, µM (series often up to 114 µM), for the others: top-dose activity change, negative = inhibition, actives largely listed as inhibitors. 390,000 compounds, 4.4% hits. O75164. AlphaScreen JMJD2A-Tudor / H3K4me3 peptide binding; further: on the % scale 0 is the no-effect control and ±100 the full control effect; nearly all actives have a fitted effect of over 50% in size
# The depositor's hits bear a star; u = inconclusive; x = no result given; [ ] = another dose, or the depositor's remark. The list is not random: actives were taken first. Their share in the collection is about 12%. The call rests on the fitted dose curve; in most records, active means well fitted curve in the direction sought with a large enough effect; inconclusive means small, poorly fitted or top-dose-only effect, or another doubt; inactive means no such curve, though single readings can be large; an effect the other way counts as inactive or inconclusive. Potency means the concentration at half of the fitted maximal effect.
SMILES,HP1b binding inh,Sfp inh,G9a inh,L3MBTL1 inh,BAZ2B block,JMJD2A Tudor
CCOC(=O)Cn1c(=O)n(CC2CCCO2)c2nc(-c3ccccc3Cl)nc(C(N)=O)c21 (centres undefined),11%[57 µM],x,-2%[59 µM],x,-6%,-24%
COc1ccc(OCc2ccc(-c3nc(C#N)c(NC(C)c4ccccc4)o3)o2)cc1 (centres undefined),41%,x,0%[59 µM],x,-14%,-32%
S=c1[nH]nc(C2CCCCC2)n1/N=C/c1ccncc1,-15%,40µM*,u,-16%[2.29 µM],-15%,5µM*
CN(c1ccccc1)S(=O)(=O)c1ccc(NC(=O)c2cc(=O)c3ccccc3o2)cc1,41%,x,1%[59 µM],x,-15%,0%
O=C(Nc1ccc(Nc2ccncc2)cc1)c1ccc(Nc2ccnc3ccc([N+](=O)[O-])cc23)cc1[N+](=O)[O-],-37%,u,50µM*,-20%,-18%,u
Cc1ccc2[nH]c(=O)c3cc(C(=O)N(C)c4ccc(Br)cc4)sc3c2c1,49%,x,13%[59 µM],x,-4%,0%
CC(=O)NC(Cc1ccccc1)C(=O)O (centres undefined),34%,8%,-9%,10%,-3%,-6%
Cc1nn(-c2ccccc2)c2c1C(c1cccs1)C(C#N)=C(N)O2 (centres undefined),50µM*,-10%,35µM*,x,40µM*,56µM*
COc1ccc(Nc2ncc(C(=O)Nc3cc(Cl)c(OC)cc3OC)c3ccccc23)cc1,5%,x,-41%[59 µM],x,-4%,-10%
O=C(CSc1nc2c([nH]c3ccccc32)c(=O)n1-c1ccc(Cl)cc1)N1CCOCC1,52%[57 µM],x,8%[59 µM],x,42%,-6%
O=C(O)c1cccc(N/N=C/c2ccc(OC(F)(F)F)cc2)c1,4%,-1%,14µM*,x,u,u
CCC1(c2ccc(F)cc2)NC(=O)N(CC(=O)Nc2ccccc2C)C1=O (centres undefined),6%,7%,-7%,x,-5%,71µM*
CCNc1ncc2nc(-c3ccccc3)c(=O)n(C)c2n1,x,10%,5%[0.501 µM],x,x,x
OCCCc1nc2n(n1)C(c1cccs1)C=C(c1ccc(Br)cc1)N2 (centres undefined),x,u,u,-1%,-10%,x
O=C(c1cccs1)N1CCCc2cc(NS(=O)(=O)c3ccc(Cl)cc3)ccc21,10%,x,1%[59 µM],x,-28%,-24%
COCCNC(=O)CCCn1c(SCC(=O)c2ccc(Br)cc2)nc2c(sc3ccccc32)c1=O,18%,x,4%[59 µM],x,-14%,-11%
O=C(c1ccccc1)N1CCc2cc(CNS(=O)(=O)c3ccc(Cl)s3)ccc21,19%[57 µM],x,3%[59 µM],x,1%,-19%
CC(=O)c1ccc(N2CCN(C(=O)C3CCC3)CC2)cc1,12%,89µM*,u,-17%[11.4 µM],-5%,-23%
c1ccc(C(c2nnnn2C2CCCC2)N2CCCCCC2)nc1 (centres undefined),7%,79µM*,28µM*,-13%,50µM*,50µM*
CN1CCN(c2ccc(Cl)cc2NC(=O)CN2C(=O)NC(C)(c3ccccc3)C2=O)CC1 (centres undefined),27%,x,45µM*,31%,-22%,-22%
O=C(N/N=C/c1ccc([N+](=O)[O-])o1)c1cc2ccccc2o1,3%[57 µM],7%,50µM*,x,-36%,-35%
Cc1cnc(CNc2cc(-c3cccc(C#N)c3)ncn2)cn1,x,-2%,-4%[0.501 µM],x,x,x
COc1ccc(/C=N/Nc2nc(C)cc(-c3ccccc3)n2)c(OC)c1,32%,20%,-1%,-5%,3%,-10%
CCOc1ccc(CNC(=O)c2cnc3c(C)cccn3c2=O)cc1,34%,x,4%[59 µM],x,-1%,7%
CC(=O)NC(Nc1nc2c(s1)CCCC2)(C(F)(F)F)C(F)(F)F,u,-6%,50µM*,4%,-3%,-2%
COC(=O)c1ccc(OCC2c3cc(OC)c(OC)cc3CCN2C(=O)c2cccc(C)c2)cc1 (centres undefined),-7%,x,-6%[59 µM],x,-36%,u
CCOC(=O)c1scc(-c2ccc(C)cc2)c1S(=O)(=O)Nc1cc(Cl)ccc1OC,11%,x,-40%[59 µM],x,-39%,-24%
CCOCCn1c(N2CCCN(C)CC2)nc2ccccc21,x,19%,3%[12.7 µM],x,x,x
